{
  "source": "PubChem BioAssay (NCI)",
  "note": "Compounds without any hit were thinned out: in the full panel of roughly 83,000, 20% have a hit.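 For each line, cells grew in 96-well plates with the test compound present at a single concentration for 48 hours.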 Values without a mark were called inactive. Calls of active or inactive are those of the source.",
  "data": [
    {"test_system": "CCRF-CEM leukemia", "test": "NCI-60 one-dose screen, 48 h (100 = growth as untreated, 0 = no growth, -100 = all killed)", "conditions": "10 µM unless noted", "experimental": "Growth inhibition of the CCRF-CEM human tumor cell line is measured as a screen for anti-cancer activity. Cells are grown in 96 well plates and exposed to the test compound for 48 hours. Compounds are tested at a single concentration, which is 10^-5 M for most compounds. The reported endpoint is percent growth (GI% or GIPRCNT), where numbers from 0 - 100% represent growth inhibition, and numbers from -100% - 0 represent cell death. For example, a value of 40 represents 60% growth inhibition. A value of 0 means no net growth occurred over the course of the experiment. A value of -40 indicates 40% of cells at the beginning of the experiment died by the end of the experiment. A value of -100 means all cells are dead at the end of the experiment.\nNCI-60 Human Tumor Cell Lines Screen was performed using the standard one-dose NCI protocol, which is described in more detail at https://dtp.cancer.gov/discovery_development/nci-60/default.htm.\nCompounds with GIPRCNT values below 10 were considered active. Activity score was based on GIPRCNT using the following formula: […]\nScore is 0 for GIPRCNT values of 100 or above, 50 for GIPRCNT values of 0, and 100 for GIPRCNT values of -100.", "values": [
      {"molecule": "C[C@@H](Nc1ncnc2ccc(-c3cnc(Cl)c(NS(C)(=O)=O)c3)cc12)c1ccccc1", "growth": "42.6%"},
      {"molecule": "N#Cc1cccc(CN2CCC3=C(C2)C(=O)N(Cc2ccc(Cl)cc2)C2=NCCCN23)c1", "growth": "37.1%"},
      {"molecule": "COc1ccc(/C=C/C(=O)c2cccc(NC(=O)CSc3nc4ccccc4c(=O)n3-c3ccccc3)c2)cc1OC", "growth": "115%"},
      {"molecule": "CCn1c(SCC(=O)Nc2cccc(C(=O)/C=C/c3ccc(Br)cc3)c2)nc2ccccc2c1=O", "growth": "75%"},
      {"molecule": "N#Cc1ccccc1Cn1c2nc(=N)c3ccccc3c-2nc2ccccc21", "growth": "70.6%"},
      {"molecule": "CC(=O)c1ccc(Nc2nc(SCC(C)C)nc(-c3ccccc3)c2C#N)cc1", "growth": "102%"},
      {"molecule": "CC1(C)[C@@H](O)CC[C@]2(C)[C@H]3CC[C@@H]4[C@H]5[C@H](C(=O)/C=C\\c6ccncc6)CC[C@]5(O)CC[C@@]4(C)[C@]3(C)CC[C@@H]12", "growth": "8.75% (active)"},
      {"molecule": "CCCn1cnc2c(c1=N)C(c1ccc(F)cc1)c1sc3c(C)cccc3c1O2", "note": "(stereo not given)", "growth": "-3.84% (active)"},
      {"molecule": "C#CCNC1CCC(c2csc(C#C)n2)=C1C", "note": "(stereo not given)", "growth": "-9.98% (active)"},
      {"molecule": "CCCCCc1ccc(S(=O)(=O)Nc2cccc(-c3csc(NC(=O)CNCCN(C)C)n3)c2)cc1", "growth": "63.5%"},
      {"molecule": "CC(=O)c1nnn(-c2c(C(=O)n3nc(C)cc3C)sc(=S)n2-c2ccccc2)c1C", "growth": "101%"},
      {"molecule": "N#Cc1cnc2ccc(-c3cnc(N)nc3)cc2c1N1CCc2cc(F)c(Cl)cc21", "growth": "5.74% (active)"},
      {"molecule": "COc1cc(OC)cc(C(=O)Nc2sc3c(c2C(N)=O)CCC(=O)C3)c1", "growth": "8.55% (active)"},
      {"molecule": "CNC(=O)c1c(NC(=O)c2ccccc2C(F)(F)F)sc2c1CCC(=O)C2", "growth": "11.9%"},
      {"molecule": "NS(=O)(=O)c1ccc(Nc2nc(SCC(=O)c3ccc(Cl)cc3)nc3c2CCCC3)cc1", "growth": "41.1%"},
      {"molecule": "CNC(=O)c1cc(Oc2ccc3nc(NC(=O)c4cccc(OC(F)(F)F)c4)sc3c2)ccn1", "growth": "71.2%"},
      {"molecule": "C#Cc1nc(/C=C/C(=O)c2nccn2C)cs1", "growth": "-21.6% (active)"},
      {"molecule": "O=S(=O)(NC1c2ccccc2C[C@H]1O)c1ccc(Cl)cc1Cl", "note": "(stereo not given in full)", "growth": "105%"},
      {"molecule": "Nc1nc(-c2cccc([N+](=O)[O-])c2)c(N=Nc2ccc(Br)cc2)s1", "growth": "31.9%"},
      {"molecule": "O=C(c1ccc(Cl)cc1)C1[C@H](c2ccc(Cl)cc2)[C@@H](c2ccccc2)NC12C(=O)Nc1ccccc12", "note": "(stereo not given in full)", "growth": "53.9%"},
      {"molecule": "CN(C)CCNC(=O)c1ccc(-c2nc3ccc4[nH]ncc4c3c3c2CCC3)cc1", "growth": "3.51% (active)"},
      {"molecule": "Cn1cc(-c2nnc(N)nc2-c2c[nH]c3ccc(F)cc23)c2cc(F)ccc21", "growth": "39.4%"},
      {"molecule": "CN(C)CCNC(=O)c1ccc(-c2nc3ccc4[nH]ncc4c3c3c2COCC3)cc1", "growth": "2.22% (active)"},
      {"molecule": "CCCn1cnc2c(c1=N)C(c1ccc(Cl)cc1)c1sc3c(CC)cccc3c1O2", "note": "(stereo not given)", "growth": "0.961% (active)"},
      {"molecule": "CS(=O)(=O)Nc1cc(-c2ccc3ncc(C#N)c(NCc4ccccc4O)c3c2)cnc1Cl", "growth": "19.9%"},
      {"molecule": "Cn1ccnc1C(=O)/C=C/C=C/c1ccc(C(=O)Nc2ccc(F)cc2)cc1", "growth": "10.3%"},
      {"molecule": "CNC(=O)c1cc(-c2ccc(NC(=S)Nc3cc(C(F)(F)F)cc(C(F)(F)F)c3)cc2)nc2cccnc12", "growth": "94.5%"},
      {"molecule": "CCOc1ccc(NC2=C(Cl)C(=O)c3nc(C)ccc3C2=O)cc1", "growth": "0.626% (active)"},
      {"molecule": "C#CC(=O)N(c1ccc(OC)cc1OC)C(C(=O)NCC(=O)OCC)c1cccs1", "note": "(stereo not given)", "growth": "-53.8% (active)"},
      {"molecule": "C#C[C@]1(O)CC[C@H]2[C@@H]3CC=C4c5sc(-c6ccc7c(c6)OCO7)nc5CC[C@]4(C)[C@H]3CC[C@@]21C", "growth": "30.6%"},
      {"molecule": "COc1ccc(-n2c(SCc3n[nH]c(=S)o3)nc3ccc(Cl)cc3c2=O)cc1", "growth": "98.7%"},
      {"molecule": "CCNC(=O)N1CCc2cc(OC)c(OCCc3ccc(OC)nc3)cc2C1c1ccc(OC)cc1C", "note": "(stereo not given)", "growth": "39.3%"},
      {"molecule": "CNC(=O)c1cc(N2CCc3cc(NC(=O)Nc4ccc(Cl)c(C(F)(F)F)c4)ccc32)ccn1", "growth": "48.4%"},
      {"molecule": "CCN(CC)c1ccc2c(c1)Oc1nc(N)c(C#N)c(N)c1C2Sc1ccc(F)cc1", "note": "(stereo not given)", "growth": "-23% (active)"},
      {"molecule": "CCOC(=O)C(=O)/C(=C\\c1ccc(Cl)cc1)C(=O)N1C(=S)NC(=O)C1CC(C)C", "note": "(stereo not given)", "growth": "91.2%"},
      {"molecule": "CCOC(=O)C(=O)CC(=O)N1C(=S)NC(=O)C1CC(C)C", "note": "(stereo not given)", "growth": "100%"},
      {"molecule": "CCc1nn2c(C)cc(C)nc2c1Cc1ccc(/C=C/CN2CCN(CCOCCOCCN3CCN(C/C=C/c4ccc(Cc5c(CC)nn6c(C)cc(C)nc56)cc4)CC3)CC2)cc1", "growth": "-10.2% (active)"},
      {"molecule": "NC(=O)c1cccc(-n2ccc3cc(NC(=O)Nc4ccc(N5CCOCC5)c(C(F)(F)F)c4)ccc32)n1", "growth": "1.21% (active)"},
      {"molecule": "CN1CCN(Cc2ccc(NC(=O)c3cncc(C#Cc4cnc5ccc(NCCCO)nn45)c3)cc2C(F)(F)F)CC1", "growth": "6.66% (active)"},
      {"molecule": "N=c1c2cc(-c3ccccc3)oc2ncn1/N=C/c1ccc(Br)cc1", "growth": "68.7%"}
    ]}
  ]
}
